Measured values as given in PubChem BioAssay.
Several values for one entry are separate records, joined by “and”; a condition that tells them apart may be missing. Equal values may be shown once. Activity calls are given as the source filed them.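 Rule for the calls, unless noted: active = compounds whose cell count with miR-34 switched on is under 0.7 times the count with it off; inactive = the rest.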 Where a SMILES comes first, the peptide text is derived from it. [ ]: non-standard residue; d: D form. pGlu = O=C1CC[CH](C(=O)O)N1; Thz = O=C(O)[CH]1CSCN1

Key:
[1] = viability loss with induced miR-34 in A549 – imaging, A549 dox-inducible miR-34, nuclei and caspase counts, primary screen (AID 1347080); conditions: A549 miR-34 inducible, Hoechst nuclei count, 48 h; note: test concentration not given here
[2] = MELAS cybrid and Rieske KO viability enhancers – cell-based, MELAS cybrids, Rieske KO mouse fibroblasts, CellTiter-Glo, primary screen (AID 1508586;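 active = mean z-score across replicates of 1.96 or higher in either the MELAS or the Rieske mutant cell line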;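 note: test concentration not given here; z relative to plate mean and SD of compound and empty wells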); conditions: low glucose
[3] = galactose survival enhancers in mitochondrial complex I cybrids – cell-based, galactose medium, ATP luminescence, primary screen (AID 1645843;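 active = z-score of at least 1.8 in each of two replicates, scored against plate mean and spread of sample wells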;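 note: positive z means more ATP and so rescue of galactose-driven cybrid death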); conditions: complex I mutant cybrid cells, 72 h, stronger effect = higher value
[4] = stronger effect = lower value, cell number ratio, induced over uninduced
[5] = measured here: relative caspase fold change +Dox/-Dox
[6] = measured here: total cells with miR-34 induction, stronger effect = lower value
[7] = measured here: total cells without miR-34 induction
[8] = MELAS cybrid survival, CellTiter-Glo 48 h, stronger effect = higher value
[9] = Rieske KO mouse fibroblast survival, CellTiter-Glo 72 h

SMILES	fold change [1, 4]	fold change [1, 5]	cell count [1, 6]	cell count [1, 7]	z-score [2, 8]	z-score [2, 9]	z-score [3]
Cc1ccccc1-n1cc(-c2ccnc(NCCC3(O)CCN(C)CC3)n2)cn1	0.797 (inactive)	1.49	8470	10600	0.152 (inactive)	-0.0851	-0.43 (inactive)
NC(N)=NC(N)=Nc1cc(C(F)(F)F)ccc1Cl	0.901 (inactive)	0.694	7310	8110	0.898 (inactive)	-0.189	-1.95 (inactive)
O=C(CC1=CCCCC1)NCc1ccon1	0.939 (inactive)	1.22	9490	10100	0.26 (inactive)	-0.5	-0.49 (inactive)
COc1ccc(-c2ncnc3sc(C)c(C)c23)c2cccnc12	0.949 (inactive)	0.85	7370	7760	0.0989 (inactive)	-0.295	-0.525 (inactive)
Cc1ccc(Cn2nccc2NC(=O)Cn2cc(-c3ccc(F)cc3)cn2)o1	0.895 (inactive)	0.589	8330	9310	-0.0022 (inactive)	-0.187	1.75 (inactive)
Cc1ccc(Sc2cccc3nc(N)nc(N)c23)cc1	1.07 (inactive)	0.775	3810	3570	0.0344 (inactive)	0.646	-2.52 (inactive)
O=C1CCC(C(=O)N2CSCC2C(=O)O)N1 (configuration not stated) ([pGlu]-[Thz]-OH; configuration not given here)	0.957 (inactive) and 1 (inactive)	1.75 and 0.634	9270 and 8110	9680 and 8100	-0.302 (inactive)	-0.109	0.45 (inactive)
COc1ccc(C=CC(=O)O)cc1O	0.917 (inactive)	0.34	9250	10100	0.642 (inactive)	-0.171	0.285 (inactive)
COc1ccc(F)c(-c2cccc(N)n2)c1	0.864 (inactive)	1.37	8940	10300	-0.0723 (inactive)	-0.237	-0.555 (inactive)
O=C(O)c1cc(Br)ccc1NS(=O)(=O)c1ccc(Cl)cc1	0.854 (inactive)	0.75	8540	10000	-0.163 (inactive)	-0.343	0.495 (inactive)
Cc1nsc(NC(=O)N(C)Cc2cn[nH]c2-c2ccc(F)cc2)n1	0.916 (inactive)	0.879	9230	10100	0.225 (inactive)	-0.278	-0.49 (inactive)
CCCCS(=O)(=O)CCC(=O)O	0.879 (inactive)	0.837	8330	9470	-0.282 (inactive)	-0.71	-0.155 (inactive)
O=C(NCC(c1ccccc1)c1ccccc1)Nc1nncs1	0.844 (inactive)	1.57	7570	8970	-0.117	3.64	1.59 (inactive)
Cc1nsc(NC(=O)NC2CCc3ccccc3C2)n1 (configuration not stated)	0.899 (inactive)	1	3190	3550	-0.269 (inactive)	-0.339	1.48 (inactive)
CCN(CC)C(=O)[C@]1(c2ccccc2)CC1CN (some centres not stated)	0.994 (inactive) and 0.915 (inactive)	2.55 and 0.784	10600 and 8120	10700 and 8880	-0.247 (inactive)	-0.165	0.315 (inactive)
O=S(=O)(O)CCCSc1nc2ccccc2s1	0.906 (inactive)	0.489	8800	9700	-0.268 (inactive)	-0.142	0.7 (inactive)
O=C(NCc1ccccn1)c1ccc(Oc2ccccc2)cc1	0.933 (inactive)	0.296	8650	9270	0.509 (inactive)	-0.417	0.08 (inactive)
OC(CNCC(O)C1CCc2cc(F)ccc2O1)C1CCc2cc(F)ccc2O1 (configuration not stated)	1.62 (inactive)	0.335	2500	1540	0.602	2.88	-2.66 (inactive)
Cc1cccc2c(C(=O)N3C4CCCCC3CCC4)cc(-c3cncnc3)nc12	0.922 (inactive)	1.14	8060	8740	0.139 (inactive)	-0.667	-0.275 (inactive)
O=C1CN(c2ncnc3sccc23)CCN1C1CCCC1	0.857 (inactive)	1.28	8070	9410	-1.24 (inactive)	-0.154	1.98 (inactive)
COc1ccc2c(c1)CCN(C(=O)Nc1n[nH]c(-c3ccccc3F)n1)C2	0.904 (inactive)	0.695	7710	8530	-0.521	3.73	0.16 (inactive)
Nc1nc(NC(Cn2ccnc2)c2ccccc2)c2cn[nH]c2n1 (configuration not stated)	0.958 (inactive)	1.04	9810	10200	-0.353 (inactive)	-0.318	-0.495 (inactive)
OCCCc1cn(C2CCN(c3nn4cnnc4c4ccccc34)CC2)nn1	0.902 (inactive)	1.35	8970	9940	0.105 (inactive)	-0.51	-0.54 (inactive)

SMILES	fold change [1, 4]	fold change [1, 5]	cell count [1, 6]	cell count [1, 7]	z-score [2, 8]	z-score [2, 9]	z-score [3]
Cn1cc(/C=C/C(=O)N2CCc3[nH]nc(-c4ccccc4F)c3C2)cn1	0.865 (inactive)	2.04	7720	8920	-0.472 (inactive)	-0.29	-0.48 (inactive)
OCC(O)COc1ccc(Cl)cc1 (configuration not stated)	0.886 (inactive)	0.44	8700	9820	0.325 (inactive)	0.457	0.62 (inactive)
c1ccc(CN2CCC(Nc3ncnc4sccc34)CC2)nc1	0.895 (inactive)	1.42	5240	5860	-0.277 (inactive)	-0.421	-0.58 (inactive)
COc1ccc(CSc2nnc(-c3ccc4c(c3)OCO4)o2)cc1F	0.89 (inactive)	0.327	8570	9630	0.835 (inactive)	-0.403	1.06 (inactive)
CC(=O)NCC1CN(c2ccc(N3CCOCC3)c(F)c2)C(=O)O1 (configuration not stated)	0.917 (inactive) and 0.981 (inactive)	1.72 and 0.989	6880 and 7480	7500 and 7630	-0.285 (inactive)	0.466	0.65 (inactive)
CC(C)(C)C(=O)Nc1ccc2c(c1)CC(=O)N2	0.817 (inactive)	1.77	8370	10200	0.0898 (inactive)	0.0111	-0.52 (inactive)
O=C(O)CNC(=O)c1cccc(O)c1	0.865 (inactive)	0.603	8440	9760	0.669 (inactive)	0.0478	0.945 (inactive)
CCn1cnc(NC(=O)N(C)Cc2cccc3ncccc23)n1	0.944 (inactive)	1.82	9300	9840	-0.163 (inactive)	-0.316	-0.465 (inactive)
NNC(=O)c1ccc(-c2ccccc2Cl)o1	0.826 (inactive)	0.386	7740	9360	0.702 (inactive)	-0.293	0.765 (inactive)
O=C(Nc1n[nH]c(-c2ccco2)n1)N1CCc2ccccc2C1	0.896 (inactive)	0.879	7540	8420	1.17	3.81	0.1 (inactive)
COc1cccc2ccc(-c3coc4ccccc4c3=O)nc12	0.946 (inactive)	0.913	7730	8170	-0.341 (inactive)	0.246	2.79 (active)
CNC1CCC(c2ccc(Cl)c(Cl)c2)c2ccccc21 (configuration not stated)	0.897 (inactive) and 0.972 (inactive)	1.54 and 0.385	3400 and 7100	3800 and 7300	-0.116 (inactive)	-0.231	-1.88 (inactive)
O=C(Nc1c[nH]c2ccccc12)c1cc(-c2ccc(F)cc2)n[nH]1	0.84 (inactive)	1.42	7140	8510	-0.224 (inactive)	0.73	-0.56 (inactive)
CCCn1ncc(-c2ccnc(NCc3cc(CC)no3)n2)c1C	0.843 (inactive)	1.57	6710	7960	-0.178 (inactive)	-0.0436	-0.59 (inactive)
O=C(O)CCCCCNC(=O)NC1CCCCC1	0.882 (inactive)	0.38	9190	10400	-0.568 (inactive)	0.057	0.68 (inactive)
COc1ccccc1-c1cnn(CC(=O)Nc2cc(C)nn2C)c1	0.86 (inactive)	2.23	7820	9090	0.116 (inactive)	-1.22	-0.56 (inactive)
CCC(C)n1ncn(-c2ccc(N3CCN(c4ccc(OCC5CO[C@](Cn6cncn6)(c6ccc(Cl)cc6Cl)O5)cc4)CC3)cc2)c1=O (some centres not stated)	0.844 (inactive) and 0.945 (inactive)	0.375 and 1.03	6320 and 8160	7490 and 8630	0.58 (inactive) and -0.288 (inactive)	-0.239 and 0.0468	-2.34 (inactive)
Cc1csc(CNC(=O)Cc2csc(-c3ccccc3)n2)n1	0.931 (inactive)	1.12	8110	8710	0.125 (inactive)	0.0782	-0.44 (inactive)
O=C(O)Cc1ccc(O)c([N+](=O)[O-])c1	0.901 (inactive)	0.986	8450	9380	0.677 (inactive)	0.189	1 (inactive)
CN(C)Cc1cn(CC2CCN(C(=O)c3ccc4c(c3)OCO4)CC2)nn1	0.896 (inactive)	1.18	9300	10400	-0.121 (inactive)	-0.477	-0.48 (inactive)
Nc1ccc(CCC(=O)O)cc1	0.96 (inactive)	0.255	9320	9710	0.558 (inactive)	-0.0102	1.27 (inactive)
Cc1cc(C(=O)Nc2ccc3c(c2)CC(=O)N3)c(C)o1	0.929 (inactive)	1.42	9120	9820	-0.11 (inactive)	-0.503	-0.465 (inactive)
O=C(Nc1cccnc1)C1CCN(C(=O)c2ccccc2Cl)CC1	0.886 (inactive)	1.9	8890	10000	0.0994 (inactive)	-0.159	-0.045 (inactive)
